MCF10A rerep = A quantitative high throughput screen for small molecules that induce DNA re-replication in MCF 10a normal breast cells. AID 624296, 2012. Potency, µM (titrated, usually from 46.1 µM), inactives show top-dose activity, positive = re-replication, usual class: activators. MCF 10A DNA re-replication, Hoechst nuclear intensity, 48 h. 2.9% of 350,000 active; also: % of control where 0% means no effect; nearly all actives have a fitted effect of over 50% in size
KB-V1 MDR tox = qHTS assay for MDR1-selective chemotherapeutics: Primary screen using the drug-selected MDR subline cells KB-V1; AID 1347076, 2019; 3.4% of 400,000 active; Potency, µM (top dose mostly 46.1 µM), hits mostly cytotoxic; KB-V1 MDR cells viability, CellTiter-Glo, 72 h; also: % is scaled to controls: 0 for no effect and ±100 for the full control effect; nearly all actives have a fitted effect of over 60% in size
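Following 72 h at 37 degrees C with compound, KB-V1 cell viability was read by CellTiter-Glo luminescence, medium being phenol-red-free DMEM plus 10% FBS; concentration-response parameters came from normalized, curve-fitted qHTS data.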
HT1080 IDH1KD tx = qHTS for induction of synthetic lethality in tumor cells producing 2HG: qHTS for the HT-1080-IDH1KD cell line | 2% of 360,000 active | HT-1080 IDH1 knockdown viability, ATP luminescence, 48 h | AID 686971, 2013 | Potency, µM (top dose mostly 46.1 µM), for inactives: at the highest dose activity, negative = toxicity, most hits filed as cytotoxic;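 also: 0% = DMSO wells and -100% = cell-free medium wells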
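Luminescent ATP read-out (CellTiter-Glo, 10 min at room temperature) after 48 h compound exposure at 37 °C gave viability of IDH1-knockdown HT-1080 cells. Activity was normalised to DMSO and cell-free wells, then fitted as concentration-response curves.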
HT1080-NT tox = qHTS for induction of synthetic lethality in tumor cells producing 2HG: qHTS for the HT-1080-NT fibrosarcoma cell line; 1.6% of 360,000 active; Potency, µM (top dose mostly 46.1 µM), for the others: at the top dose activity, negative = less viability, actives largely listed as cytotoxic; HT-1080-NT fibrosarcoma viability, CellTiter-Glo ATP luminescence, 48 h;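 also: NT is the 2HG producing partner of a matched IDH1 knockdown line; 0% = DMSO-treated cells and -100% = media-only wells without cells; nearly all actives have a fitted effect of over 55% in size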
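Fibrosarcoma NT cells, 750 per well in 5% FBS RPMI, were exposed to compound for 48 hours. Viability: CellTiter-Glo luminescence.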
KB-3-1 tox = qHTS assay for MDR1-selective chemotherapeutics: Primary screen using the parental adenocarcinoma cell KB-3-1; KB-3-1 viability, CellTiter-Glo ATP luminescence, 72 h; Potency, µM (series often up to 46.1 µM), hits mostly cytotoxic; 1.4% of 400,000 active; AID 1347075, 2019; also: % is scaled to controls: 0 for no effect and ±100 for the full control effect; nearly all actives have a fitted effect of over 60% in size
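KB-3-1 parental drug-naive adenocarcinoma cells in DMEM/10% FBS, incubated 72 h at 37 C with pin-transferred compounds across a concentration series. Viability by CellTiter-Glo luminescence; concentration-response curves fitted after normalization.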
SW480 rerep = A quantitative high throughput screen for small molecules that induce DNA re-replication in SW480 colon adenocarcinoma cells; SW480 DNA re-replication, Hoechst DNA content imaging, 48 h; Potency, µM (series often up to 46.1 µM), inactives show top-dose re-replication activation, actives largely listed as activators; 1.8% of 340,000 active; also: % of control where 0% means no effect; nearly all actives have a fitted effect of over 55% in size
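250 cells/well; 23 nL cpd via pin tool; 48 hr, 37 C, 5% CO2; Hoechst 40 min; imager read of total nuclear intensity, ex 405/em 500-530 nm.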
Starred values were filed as active, the others as inactive; i = inactive; u = inconclusive; x = not tested or not shown; [ ] = dose if it differs, or a comment. Most compounds without a hit are left out; they make up all but 8% or so of the library. Calls follow the shape of the dose curve; as a rule, active = well fitted curve in the direction sought with a large enough effect; inconclusive = small, poorly fitted or top-dose-only effect, or another doubt; inactive = no such curve, though single readings can be large; an effect the other way counts as inactive or inconclusive. Potency is read from the fitted curve at half-maximal effect.

SMILES | MCF10A rerep | KB-V1 MDR tox | HT1080 IDH1KD tx | HT1080-NT tox | KB-3-1 tox | SW480 rerep
CC(Oc1ccc2oc3ccccc3c2c1)C(=O)NC12CC3CC(CC(C3)C1)C2 (configuration not stated) | 16.4µM* | i | -17.3% | -9.5% | i | u
COc1ccc(C2C(C#N)=C(C)NC3=C2C(=O)c2ccccc23)cc1 (configuration not stated) | 17.1% | i | 10.2% | 0.8% | i | 0.1%
COc1ccc(/C=N/Nc2cc(C)nc3ccc(OC)cc23)c(OC)c1 | u | u | 5.17µM* | 23.1µM* | u | 23.1µM*
O=C(N/N=C/c1ccc([N+](=O)[O-])s1)c1cccc(Br)c1 | u | u | 20.6µM* | 11.6µM* | i | 10.3µM*
COc1ccccc1NC(=O)N(Cc1ccco1)Cc1cc2cc(C)cc(C)c2[nH]c1=O | u | 18.4µM* | u | u | u | u
COc1ccc2nc(C)cc(SCC(=O)N/N=C/c3ccccc3)c2c1 | 3.4% | i | -10.3% | -9.6% | i | -6.4%
Cc1ccc(C)c(-n2sc3ccc(F)cc3c2=O)c1 | u | i | u | 20.6µM* | i | 18.4µM*
Cc1cc(C)c(S(=O)(=O)Nc2ccc3oc(C)c(C(=O)OC(C)C)c3c2)cc1C | x | u | x | x | i | x
Cc1ccccc1Oc1cc(-n2ncc(Cl)c(Cl)c2=O)ncn1 | 0.731µM* | i | 7.31µM* | 13µM* | 14.6µM* | u
CN1CCN(CC(=O)N2CCn3c4c(c5cc(C6CCCCC6)ccc53)CCCC42)CC1 (configuration not stated) | u | i | 23.1µM* | u | u | 24.1%
O=C(Nc1ccc(Cl)cc1)c1ccc2c(c1)N(Cc1ccccc1)CCS2 | x | i | x | x | i | x
CC(C)c1ccc(-n2c(-c3ccccc3)c[n+]3c2CCc2ccccc2-3)cc1 | u | i | 7.31µM* | 8.2µM* | 2.59µM* | -0.2%
CC(NC(=O)c1ccc([N+](=O)[O-])o1)C12CC3CC(CC(C3)C1)C2 (configuration not stated) | u | u | u | 18.4µM* | u | u
Nc1c(S(=O)(=O)c2ccccc2)c2nc3ccccc3nc2n1Cc1ccco1 | u | 23.1µM* | -16.7% | -27.5% | u | u
COc1ccc(N(C(=O)c2ccccc2C)S(=O)(=O)c2ccc3c(c2)n(C)c(=O)n3C)cc1 | x | i | x | x | i | x
COc1ccc(C(=O)Nc2ccc3c(c2)CCCN3C(=O)c2cccs2)c(OC)c1 | 12.9% | u | -15.7% | -12.7% | u | -11.8%
Cc1ccc(C)c(CN2C(=O)C(O)(c3c[nH]c4ccccc34)c3ccccc32)c1 (configuration not stated) | x | i | x | x | u | x
C=CCn1c2ccccc2c(=O)c2cc(C#Cc3cc(OC)cc(OC)c3)ccc21 | u | i | -1.9% | 11.1% | i | 6.51µM*
Cc1ccc(-c2csc(NC(=S)NC(=O)/C=C/c3ccco3)n2)cc1 | 1.64µM* | 3.26µM* | 7.94µM* | 7.08µM* | 5.8µM* | 29.5%
COc1ccc(C2c3cc(OC)c(OC)cc3CC(=O)N2c2cccc(C#N)c2)cc1 (configuration not stated) | x | i | x | x | i | x
COc1cccc(C(=O)Nn2c(-c3cccs3)nc3ccccc3c2=O)c1OC | 16.9% | u | -3.4% | 0.0% | i | -2.5%
CCC1CN(C(=O)Nc2ccc(C)c(F)c2)c2ccccc2S1 (configuration not stated) | x | i | x | x | i | x
O=C(Nc1cccc(C(F)(F)F)c1)Nc1ccc(N2CCCC2)c(S(=O)(=O)Nc2ccccc2Cl)c1 | 4.61µM* | 8.2µM* | 8.2µM* | u | 7.31µM* | u
CCc1nc2ccc(C(=O)N(C)CCCN(C)C)cn2c1N(C)CCCc1ccccc1 | x | i | u | u | i | x
Cc1ccccc1Cn1c(C)c(CNCc2ccccc2)c(C(=O)O)c1C | x | i | x | x | i | x
SMILES | MCF10A rerep | KB-V1 MDR tox | HT1080 IDH1KD tx | HT1080-NT tox | KB-3-1 tox | SW480 rerep
COCC(=O)Nc1ccccc1-c1ccccc1 | 3.2% | i | -1.7% | -4.1% | i | -4.0%
NC(N)=Nc1nc(-c2ccccc2)c2ccccc2n1 | 4.9% | i | 18.4µM* | -28.6% | u | -21.5%
CN(C(=O)CN1CCN(c2cc(-c3ccc(-c4ccccc4)cc3)ncn2)CC1)c1ccccc1 | x | i | 13µM* | 14.6µM* | u | x
CCNC(=O)CC1C(=O)N(c2ccc(F)cc2)C(=O)N1Cc1ccc(OC)c(OC)c1 (configuration not stated) | x | i | x | x | i | x
CCN1CCN(C(=O)c2ccc(Sc3ccccc3Cl)c([N+](=O)[O-])c2)CC1 | -29.5% | 13µM* | -2.8% | -7.5% | i | 5.6%
CCN(CC)CCCNC(=O)c1nn(-c2ccc(OC)c(Cl)c2)c(=O)c2c1c1ccccc1n2C | x | i | x | x | i | x
COc1cccc(NC(=O)CCc2c(C)nc3c4cccnc4nn3c2C)c1 | x | i | x | x | i | x
CN1CCN(S(=O)(=O)c2ccc(N3CCN(C(c4ccccc4)c4ccccc4)CC3)nc2)CC1 | u | i | u | 7.4% | u | 11.1%
CCS(=O)(=O)N1CCN(C(=O)c2ccco2)CC1 | 8.2µM* | i | 22.0% | 6.9% | i | 16.7%
Cc1ccc(C(=O)N/N=C/c2ccc([N+](=O)[O-])s2)cc1 | 24.1% | u | u | u | i | u
COc1cccc(-n2c(-c3ccc(Cl)cc3)cc3c2CC(C)(C)CC3=O)c1 | x | i | x | x | i | x
CC(C)c1ccc2c(c1)CCC1C(C)(CN)CCCC21C (configuration not stated) | 16.4µM* | u | 20.6µM* | u | 20.6µM* | 3.26µM*
c1ccc(CNc2ncnc3c2ncn3C2CCCCO2)cc1 (configuration not stated) | 16.4µM* | i | x | x | i | 29.2%
Cc1ccc(C(=O)Nc2cccc(-c3cnc4ccccc4n3)c2)cc1 | 1.4% | i | 20.0% | -6.3% | i | -3.0%
CN(C(=O)COc1ccccc1C(=O)NCCOc1ccccc1)c1ccccc1 | 18.4µM* | 8.2µM* | u | 20.6µM* | 14.6µM* | 0.7%

Bioassay records as filed in PubChem BioAssay.
